SARS PLpro yeast – qHTS of Yeast-based Assay for SARS-CoV PLP; Potency, µM (titrated, usually from 32.9 µM), usual class: activators; 0.19% of 330,000 active; AID 485353, 2010; S. cerevisiae expressing SARS-CoV PLpro, growth rescue; calls by dose curve; further: nearly all actives have a fitted effect of over 55% in size
AMA1 RON2 block – qHTS for Inhibitors of AMA1-RON; Towards Development of Antimalarial Drug Lead: Primary Screen; AlphaScreen AMA1-biotinylated RON2 peptide binding; Potency, µM (titrated, usually from 58.2 µM), hits mostly inhibitors; 0.2% of 360,000 active; AID 720542, 2013; further: nearly all actives have a fitted effect of over 45% in size
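AMA1 (3D7) with his tag at 25 nM final met compounds first, then biotinylated RON2 peptide at 25 nM; detection used donor plus acceptor beads, 10 µg/mL apiece, read by AlphaScreen after 30 min at room temperature.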
Pf growth 96h – Primary qHTS for delayed death inhibitors of the malarial parasite plastid, 96 hour incubation; P. falciparum luciferase reporter growth, 96 h; Potency, µM (highest dose often 28.7 µM), most hits filed as inhibitors; 6.9% of 320,000 active; AID 504834, 2011
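Infected RBCs, 2% Hct / 0.05% parasitemia final; luciferase-reporter P. falciparum; cpd 96 h, 37 C, 5% CO2; luciferase detection reagent; luminescence.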
Shiga inhibitor – A qHTS for Small Molecule Inhibitors of Shiga Toxin; inhibition, % at 38.7 µM; Vero cells, Shiga toxin protein synthesis inhibition reporter; 9.2% of 290,000 active; in the data active means inhibition mostly above about 28%, no sharp cut-off; inactive means mostly below about 43%
Pf growth 48h – Primary qHTS for delayed death inhibitors of the malarial parasite plastid, 48 hour incubation; Potency, µM (highest dose often 28.7 µM), actives largely listed as inhibitors; AID 504832, 2011; 5.9% of 310,000 active; P. falciparum luciferase growth in erythrocytes, 48 h
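Luciferase-expressing parasites in RBCs, 2% Hct / 0.1% parasitemia final; RPMI 1640 + 0.5% Albumax; 37 C, 5% CO2, one generation; luminescence read-out, lower signal = inhibition.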
Cycloheximide cs – Cycloheximide Counterscreen for Small Molecule Inhibitors of Shiga Toxin. max response, %. 12% of 300,000 active. cell reporter, cycloheximide protein synthesis inhibition counterscreen; in the data active means max response mostly above about 13%, no sharp cut-off; inactive means mostly below about 14%; further: read at 38.3 µM for the half of the compounds with a filed dose
Large screens that a line does not name were inactive. Most compounds without a hit are left out; they make up all but 19% or so of the library. Unless noted, the call rests on the fitted dose curve; in most records, active means well fitted curve in the direction sought with a large enough effect; inconclusive means small, poorly fitted or top-dose-only effect, or another doubt; inactive means no such curve, though single readings can be large; an effect the other way counts as inactive or inconclusive.

COc1ccc(-c2nnc(SCC(=O)O)n2Cc2ccccc2)cc1	Pf growth 96h 7.4µM
O=C(N/N=C/c1ccccc1OC(F)F)C1=COCCO1	Shiga inhibitor 64, Cycloheximide cs 27
O=C(CCC1CCCC1)NC1CCCCC1	Shiga inhibitor 65, Cycloheximide cs 18 (no result: Pf growth 48h)
Cc1csc(=O)n1CCC(=O)NCc1ccc(F)cc1	none (no result: Pf growth 96h, Shiga inhibitor, Pf growth 48h, Cycloheximide cs)
Cc1ccc(S(=O)(=O)NN=C2C3CC4CC(C3)CC2C4)cc1[N+](=O)[O-]	none
CC(/C=N\NC(=O)Cn1c(C)nc2ccccc21)=C\c1ccccc1	none
CCN(CC)S(=O)(=O)c1ccc2c(c1)NC(=O)C1CCCN21 (stereo not drawn)	Pf growth 48h inconclusive
O=C(Nc1cccc(C(F)(F)F)c1)c1cccnc1	none (no result: SARS PLpro yeast, Pf growth 96h)
CCN(CC)C(=O)c1csc(Nc2ccc(C)cc2)n1	Shiga inhibitor 49, Pf growth 48h inconclusive, Cycloheximide cs 20
C=CCNC(=O)c1ccc(OC2CCN(S(=O)(=O)N(C)C)CC2)cc1	Shiga inhibitor 95, Cycloheximide cs 51
O=C(NC1CCCCC1)C(c1ccncc1)N(C(=O)c1csnn1)c1ccccc1 (stereo not drawn)	none
COc1ccc(N)c2c1C(=O)c1ccccc1C2=O	AMA1 RON2 block inconclusive, Pf growth 96h inconclusive, Shiga inhibitor 60.2, Cycloheximide cs 51.2
CCc1nc2ccccc2c(C(=O)OCC(=O)Nc2cccc(S(=O)(=O)N3CCOCC3)c2)c1C	Pf growth 96h inconclusive, Pf growth 48h inconclusive
COc1ccc(CN(C(=O)c2cc3ccccc3oc2=O)C2CCCCC2)cc1OC	Pf growth 96h inconclusive, Shiga inhibitor 65, Pf growth 48h inconclusive, Cycloheximide cs 48
c1coc(CSc2ncnc3c2oc2ccccc23)c1	AMA1 RON2 block inconclusive, Shiga inhibitor 85.3, Cycloheximide cs 56.7
CN1CCN(CC(=O)Nc2nc3ccccc3s2)CC1	Cycloheximide cs 17.5
Cc1oc(-c2ccccc2)cc1C(=O)Nc1cccc(C(=O)O)c1	Pf growth 96h inconclusive
O=C(NCC(O)c1ccccc1)Nc1cccs1 (stereo not drawn)	Cycloheximide cs 24
O=C(OCc1cncs1)c1ccccc1Cl	none
COc1ccc(C)cc1NC(=O)C(c1ccccc1)N1CCN(CC(=O)N2CCCC2)CC1 (stereo not drawn)	Pf growth 96h 12µM, Pf growth 48h 12µM (no result: Shiga inhibitor, Cycloheximide cs)
CC(C)c1ccc(C(C)NC(=S)NC2CCCCC2)cc1 (stereo not drawn)	Pf growth 48h 12µM
COc1cc2c(cc1NC(=O)c1cccc(F)c1)CCCC2	Shiga inhibitor 67, Cycloheximide cs 36
COc1cccc(CN(C)CCCn2cnc(C(=O)Nc3ccc(C)c(C)c3)n2)c1	none (no result: SARS PLpro yeast, Pf growth 96h, Shiga inhibitor, Pf growth 48h, Cycloheximide cs)
CCC(=O)Nc1cccc(C(=O)c2ccc(C)c(C)c2)c1	Pf growth 96h inconclusive
CNC(=O)c1ccc(-c2ccc(Cl)c(Cl)c2)s1	Pf growth 96h inconclusive, Shiga inhibitor 66, Pf growth 48h inconclusive, Cycloheximide cs 42
O=C1/C(=C/c2cccc(O)c2)SC(=S)N1CC1CCCO1 (stereo not drawn)	Shiga inhibitor 72, Pf growth 48h inconclusive, Cycloheximide cs 32
CCCCC(=O)N/N=C(/C)C1=C(C)C(C)(C)OC1=O	none
COc1ccccc1Nc1ncc(-c2cccs2)s1	Shiga inhibitor 108, Cycloheximide cs 40
COc1cccc(CCNC(=O)c2ccc(C#N)cc2)c1	Shiga inhibitor 38, Cycloheximide cs 21
CC(=O)N1c2ccc(S(=O)(=O)N3CCCC3)cc2CC1C(=O)NC(C)C (stereo not drawn)	Pf growth 96h inconclusive
COc1ccc(OC)c(-c2cc(C(=O)N3CCOCC3)no2)c1	Cycloheximide cs 14
COc1cc(O)c(C(CC(=O)N2CCN(c3ccccc3)CC2)c2ccc(N(C)C)cc2)c(OC)c1 (stereo not drawn)	AMA1 RON2 block inconclusive, Pf growth 96h 11.7µM, Pf growth 48h inconclusive
Cc1cccc(NC(=O)c2cc(NC(=O)c3ccccc3)ccc2N2CCCCC2)c1	none (no result: Pf growth 48h)
COc1cc(-c2cc(C(=O)Nc3ccc(S(=O)(=O)Nc4ncccn4)cc3)c3ccccc3n2)cc(OC)c1OC	Pf growth 96h 7.4µM, Pf growth 48h inconclusive
Cc1c(OCc2ccc(C(=O)O)o2)ccc2c3c(c(=O)oc12)CCC3	Pf growth 96h inconclusive, Shiga inhibitor 84

Screening data from PubChem.
